# Assay outcomes as filed in PubChem BioAssay.
# Fam108B counter = blocks mouse Fam108B hydrolase in RBBP9 counter-screen; recombinant Fam108B, FP-Rh probe fluorescence polarization; inhibition, % at 9.51 µM; hit rate 0.33% among 300,000; AID 1947;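 active means inhibition above the screen mean inhibition plus 3 SD, computed separately per campaign, cut at about 18% in these data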;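 further: inhibitors lower polarization as less probe binds the enzyme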
# SIAE inh = inhibitors of human sialic acid acetylesterase SIAE; SIAE FP-Rh probe binding, fluorescence polarization; inhibition, % at 9.66 µM; hit rate 0.69% among 370,000; AID 1053197;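 active means inhibition above a cutoff: mean of compounds within the control limits plus 3 SD of those, cut at about 17% in these data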
# PAD4 FP inh = PAD4 (human) enzyme inhibition; recombinant PAD4, RCA probe fluorescence polarization; Q9UM07; inhibition, % at 6.36 µM; hit rate 0.41% among 330,000;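 active means percent inhibition above a cutoff equal to the mean of all tested compounds plus 3 SD, cut at about 15% in these data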
# TCR CD3 inh = blocks the human TCR-CD3 interaction; hit rate 0.37% among 360,000; TAMRA-labeled TCR probe fluorescence, biochemical; inhibition, % at 9.4 µM; AID 651800;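 further: recombinant mutant TCR 2C K166C tagged with TAMRA read by polarization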
# PRMT1 inh = blocks human protein arginine methyltransferase 1 | inhibition, % at 2.79 µM | hit rate 1.3% among 370,000 | Q99873 | recombinant PRMT1, activity-based probe fluorescence polarization;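 active means inhibition above about 21% made by adding two undisclosed values, limit read from the data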
# Target sequence (Q99873 whole entry, looked up): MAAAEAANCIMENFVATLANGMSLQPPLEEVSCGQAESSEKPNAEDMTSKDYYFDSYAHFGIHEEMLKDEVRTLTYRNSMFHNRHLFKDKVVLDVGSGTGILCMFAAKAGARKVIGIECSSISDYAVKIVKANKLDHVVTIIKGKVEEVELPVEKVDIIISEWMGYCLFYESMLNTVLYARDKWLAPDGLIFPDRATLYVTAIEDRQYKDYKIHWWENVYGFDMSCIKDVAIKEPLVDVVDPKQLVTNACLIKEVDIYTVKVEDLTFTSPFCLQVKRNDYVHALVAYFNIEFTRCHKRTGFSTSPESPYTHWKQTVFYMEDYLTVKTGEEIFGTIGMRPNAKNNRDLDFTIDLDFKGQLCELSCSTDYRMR
# PME-1 primary = blocks human protein phosphatase methylesterase 1. inhibition, % at 5.9 µM. Q9Y570. recombinant PME-1, FP-Rh probe fluorescence polarization. hit rate 0.53% among 320,000;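 active means inhibition above the campaign mean of all compounds plus 3 SD, cut at about 26% in these data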;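 further: competitive labeling of PME-1 active site by serine hydrolase directed probe; inhibitors block probe labeling so polarization falls and inhibition rises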
# BSA probe FL = BSA probe counter-screen for TCR-CD3 inhibitors; shares compounds with TCR CD3 inh; TAMRA-labeled BSA probe fluorescence counterscreen; inhibition, % at 9.4 µM; hit rate 10% among 1,200; AID 652035; in the data active means inhibition above about 23%
# TCR-CD3 conf = confirmation of human TCR-CD3 interaction inhibitors. shares compounds with TCR CD3 inh. TAMRA-labeled TCR probe fluorescence binding assay. inhibition, % at 9.4 µM. hit rate 48% among 1,200. AID 652036
# Hits are given with their value; n = inactive; x = no result given. Hits are enriched below; roughly 2.6% of the tested compounds scored in any of these assays. Unless noted, no stated cut-off is given here; in the data, active means inhibition above about 19%; inactive means the rest.
SMILES,Fam108B counter,SIAE inh,PAD4 FP inh,TCR CD3 inh,PRMT1 inh,PME-1 primary,BSA probe FL,TCR-CD3 conf
COc1ncc(-c2cc(C(C)=O)c3n(c2=O)CCC3)c(OC)n1,x,n,x,x,n,x,x,x
O=C(COc1ccccc1)Nc1nc(-c2cccnc2)cs1,x,n,n,n,n,n,x,x
CN1/C(=C\C(=O)c2cccs2)C(C)(C)c2ccccc21,n,n,n,n,n,n,x,x
COC(=O)c1c(C)[nH]c(C=Nc2ccc(OC)cc2)c1C,n,n,n,n,n,n,x,x
O=C(Nc1nc2cc3c(cc2s1)OCCO3)c1cccs1,n,n,n,n,n,n,x,x
Cn1ccc2c(N3CCCCCC3)cc3c(c21)C1CCC3O1 (stereo not given),x,n,x,22,n,x,n,n
O=C(N/N=C/c1cccc([N+](=O)[O-])c1)c1ccc(COc2ccccc2-c2ccccc2)cc1,n,n,n,50,n,n,n,50
Cc1c(NC(=S)N/N=C/c2cc([N+](=O)[O-])ccc2O)c(=O)n(-c2ccccc2)n1C,n,n,n,32,n,n,n,31
O=C(NC1CCCCN(Cc2cccc(C(F)(F)F)c2)C1=O)c1ccc(COc2ccccc2)cc1 (stereo not given),x,n,x,x,n,x,x,x
O=C(NCCc1cccc(Cl)c1)c1ccc(Cl)c([N+](=O)[O-])c1,n,n,n,30,n,n,n,n
NS(=O)(=O)c1cc(C(=O)NC2CCSc3ccccc32)ccc1Cl (stereo not given),n,n,n,40,n,n,n,36
COc1nc(OC)nc(N2CCC(C(=O)NCc3ccccc3OC)CC2)n1,x,n,x,x,n,x,x,x
O=C1Nc2ccccc2/C1=N\N=C\c1ccc(O)c(O)c1,n,n,n,32.0,32.7,n,n,41.0
COC(=O)[C@]12C[C@H](CC(=O)NCC3CCCCC3)C(=O)N(CCC3=CCCCC3)C1=C[C@H](C1CCCC1)O[C@@H]2C,x,n,x,x,n,x,x,x
Cn1c(=O)c(-c2cc(=O)[nH][nH]2)c(O)c2ccccc21,n,n,n,19,n,n,n,n
O=C(NNC(=O)c1ccccc1O)c1ccc(S(=O)(=O)Nc2ccccc2)cc1,n,n,n,28.9,n,n,n,n
O=C(CCC(=O)N/N=C/c1cc(Cl)cc(Cl)c1O)NCc1ccccc1,n,n,n,21,n,n,n,23
CCc1ccc(N2CC(C(=O)N/N=C/c3ccccc3OC)CC2=O)cc1 (stereo not given),n,n,n,n,n,n,x,x
NC(=S)N/N=C/c1c(O)c(Br)cc2oc3c(c12)CCCC3,n,n,n,42.8,n,n,n,27.7
COC(=O)CCN(C(=O)c1ccc(N2CCCCC2)c([N+](=O)[O-])c1)c1ccccn1,n,n,n,77.4,n,n,n,n
O=C(CN(c1cccc(Br)c1)S(=O)(=O)c1ccccc1)N/N=C/c1cc([N+](=O)[O-])ccc1O,n,n,n,30,n,n,n,28
CCn1c(C)nc2cc(C(=O)NNC(=S)NC(=O)c3ccccc3)ccc21,n,n,n,33.6,n,n,n,27.9
COc1ccc(NC(=O)CSc2nnc(-c3ccncc3)o2)c(OC)c1,n,n,n,n,n,n,x,x
Nc1ncnc2c1CN(Cc1ccccc1)CC2,x,n,x,77,n,x,n,n
O=C(NNC(=S)NC(=O)c1cccc([N+](=O)[O-])c1)c1ccc(O)cc1,n,n,n,20,n,n,n,34
SMILES,Fam108B counter,SIAE inh,PAD4 FP inh,TCR CD3 inh,PRMT1 inh,PME-1 primary,BSA probe FL,TCR-CD3 conf
CC(C)Cc1nc2sc3c(=O)[nH]cnc3c2c2c1CCCC2,n,n,n,20,n,n,n,n
COc1ccc(-c2csc(NCc3ccco3)n2)cc1C,n,x,n,x,x,n,x,x
C#CCOCCOCCOCCNc1nc(N2CCOCC2)nc(N2CCN(C(=O)[C@H](Cc3ccc(O)cc3)n3cc([C@@H](N)C(C)CC)nn3)CC2)n1 (stereo not given in full),n,n,n,19.6,n,n,n,n
Cc1ccc(-c2cc[n+](Cc3ccccc3)cc2)cc1,n,n,n,n,n,n,x,x
CC(=O)N1CCc2cc(S(=O)(=O)NC3CCN(C(=O)CCl)CC3)ccc21,x,n,x,x,n,x,x,x
COc1ccc(S[C@]2(C(=O)N3CCN(c4ncccn4)CC3)CC(=O)N(c3ccsc3)[C@@H]2c2ccc(OC)cc2)cc1,x,n,x,x,n,x,x,x
O=c1oc2ccccc2c2oc3cc(O)c(O)cc3c12,n,n,n,21.1,n,n,n,30.6
COc1ccc(-c2cnnn2-c2ccc(NC(=O)c3ccc(S(=O)(=O)N4CCCCC4)cc3)cc2)cc1OC,n,n,n,19,n,n,n,23
O=C1/C(=C/c2ccc(O)c(O)c2)Oc2cc(O)ccc21,n,n,n,n,n,n,x,x
Cc1ccc(NS(=O)(=O)c2ccc(Cl)c(C(=O)Nc3ccccc3-c3nc4ccccc4[nH]3)c2)cc1C,n,n,n,77.7,n,n,n,36.6
COc1ccc(S(=O)(=O)Oc2ccc3ccccc3c2)cc1,n,n,n,n,n,n,x,x
CN(Cc1ccccc1)C(=O)OCc1cn(Cc2cc(F)cc(F)c2)nn1,x,n,x,x,n,x,x,x
O=C(N/N=C/c1cc([N+](=O)[O-])ccc1O)c1cccc(N2CCCC2=O)c1,n,n,n,46,n,n,n,37
COc1ccc(C(=O)NC(=S)NNC(=O)c2cccnc2)cc1,n,n,n,24.5,n,n,n,n
O=C(N/N=C/c1c(O)ccc2ccccc12)c1ccc(Br)o1,n,n,n,26,n,n,n,22
O=C(NC1CCCCN(Cc2cccc(Cl)c2)C1=O)c1cccc(F)c1 (stereo not given),x,n,x,x,n,x,x,x
COc1ccc(/C=C/C(=O)NC(=S)NNC(=O)c2cccnc2)cc1OC,n,n,n,27.4,n,n,n,n
C=CCn1c(COc2ccccc2)nnc1SCC(=O)c1ccc(-c2ccccc2)cc1,x,n,x,x,n,x,x,x
CC(=O)c1ccc(OC2(C)CCN(Cc3cc4ccccc4[nH]3)C2)cc1 (stereo not given),x,n,x,31,n,x,n,n
CC(/C=C/c1ccccc1)=N\NC(=O)CCc1ccccc1,n,n,n,n,n,n,x,x
C[C@H](NC(=O)c1nc[nH]c1C(=O)N[C@@H](CCCCNC(=O)OC(C)(C)C)C(=O)OC(C)(C)C)C(=O)OCc1ccccc1,n,n,n,27,n,n,n,n
COCCCNC(=O)c1ccc(Cn2c(=O)c3ccccc3n(Cc3ccc([N+](=O)[O-])cc3)c2=O)cc1,x,n,x,x,n,x,x,x
O=C(O)c1ccccc1NSc1ccccc1[N+](=O)[O-],n,n,n,n,n,n,x,x
CC(=O)c1ccc(NC(=O)COC(=O)c2c3c(nc4ccccc24)/C(=C\c2cccs2)CCC3)cc1,n,n,n,65,n,n,n,40
